A selection: hits, their analogues and other compounds. The true share with any hit is near 1.6%.
KCNQ2 block = rat KCNQ2 potassium channel inhibitors, primary screen, cell-based, CHO-K1, FluxOR thallium flux, B-score. B-score at 10 µM. 310,000 tested, 1.1% active. Potassium voltage-gated channel subfamily KQT member 2 (Rattus norvegicus), O88943. 20 min; active compounds read low;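 active means fluorescence ratio B-score at most minus 3 library SDs, with starting brightness B-score within 2 library SDs, cut at about -5.5 in these data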
Target sequence (O88943 whole entry, looked up): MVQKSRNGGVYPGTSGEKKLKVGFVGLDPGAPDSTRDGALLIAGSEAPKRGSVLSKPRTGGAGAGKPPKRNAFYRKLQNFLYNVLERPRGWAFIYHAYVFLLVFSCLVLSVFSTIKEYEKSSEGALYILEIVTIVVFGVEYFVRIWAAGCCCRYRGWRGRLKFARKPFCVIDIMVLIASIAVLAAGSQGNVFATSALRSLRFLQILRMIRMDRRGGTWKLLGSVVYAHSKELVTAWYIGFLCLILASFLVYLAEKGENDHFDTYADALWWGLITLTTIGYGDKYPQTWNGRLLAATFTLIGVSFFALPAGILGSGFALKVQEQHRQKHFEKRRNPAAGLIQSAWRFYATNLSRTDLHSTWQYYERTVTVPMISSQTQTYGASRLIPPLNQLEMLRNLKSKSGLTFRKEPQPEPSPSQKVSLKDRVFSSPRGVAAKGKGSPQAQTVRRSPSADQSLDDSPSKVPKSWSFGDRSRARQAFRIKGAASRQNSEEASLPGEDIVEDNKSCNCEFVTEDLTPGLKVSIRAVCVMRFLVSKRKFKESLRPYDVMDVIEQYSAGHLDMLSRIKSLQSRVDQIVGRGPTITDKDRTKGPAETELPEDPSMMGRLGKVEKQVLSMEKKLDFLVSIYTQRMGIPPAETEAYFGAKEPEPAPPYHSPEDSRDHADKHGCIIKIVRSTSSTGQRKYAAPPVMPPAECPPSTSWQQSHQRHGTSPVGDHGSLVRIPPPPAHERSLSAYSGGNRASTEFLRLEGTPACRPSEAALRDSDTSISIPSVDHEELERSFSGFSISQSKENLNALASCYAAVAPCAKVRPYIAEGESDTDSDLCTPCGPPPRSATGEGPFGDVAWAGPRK
KCNQ2 enhance = potentiators of rat KCNQ2 potassium channel; CHO-K1 KCNQ2, FluxOR thallium flux fluorescence; active compounds read high; Potassium voltage-gated channel subfamily KQT member 2 (Rattus norvegicus), O88943; 310,000 tested, 0.54% active; B-score at 10 µM;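 active means fluorescence ratio B-score at least 3 SD of library B-scores, with initial fluorescence B-score within 3 of them, cut at about 5.3 in these data; same plate scores as AID 2156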;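 further: B-score of peak minus minimum over baseline fluorescence ratio after K+ and Tl+ stimulus; positive B-score means potentiation of KCNQ2 with more thallium influx and brighter signal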
Kir21 conf inh = mouse Kir2.1 channel blockers, retest, confirmation, cell-based, FluxOR thallium flux, duplicate. shares compounds with KCNQ2 enhance. Kir2.1-expressing cells, FluxOR thallium flux fluorescence; active compounds read low. Tl flux remaining, % of negative control (active compounds read low), % at 10 µM. 2,300 tested, 41% active. AID 2032, 2009;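 active means Primary-screen hit whose thallium flux fell at least 3 control SD below untreated wells in both duplicates, with normal baseline fluorescence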
HEK293 Tl flux = parental HEK293 activity in Kir2.1 inhibitor counter-screen | shares compounds with KCNQ2 enhance | parental HEK293 cells, FluxOR thallium flux fluorescence; 0% = unstimulated blank wells | FluxOR signal as % of negative control (100 = no effect), % at 10 µM | 2,300 tested, 19% active | AID 2105;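 active means dye signal at least 3 control SD above or below untreated wells in both duplicates, raw fluorescence within 3, either direction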;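 further: percent is based on the flux ratio of peak minus minimum fluorescence over baseline F0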
CHO-K1 ctr = nonspecific thallium flux increase in parental CHO-K1, confirmation, counter-screen for KCNQ2 potentiator project, cell-based, FluxOR thallium flux, duplicate; shares compounds with KCNQ2 enhance; parental CHO-K1 cells, FluxOR thallium flux fluorescence; zero = vehicle mean+3SD, 100% = vehicle-minus-blank window; activity increase over 3SD of controls, % at 10 µM; 1,200 tested, 43% active; AID 2282, 2010;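 active means signal rise of at least 3 SD above the untreated control mean, in both duplicate wells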;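 further: counter screen of KCNQ2 potentiator hits so any rise reflects channel-independent effects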
KCNQ1 sel pot = human KCNQ1 channel potentiation off-target, confirmation, selectivity assay for KCNQ2 potentiator project, cell-based, CHO, FluxOR thallium flux; shares compounds with KCNQ2 enhance; CHO KCNQ1 stable, FluxOR thallium flux fluorescence; beyond 3SD, as % of vehicle-control signal; activation over 3SD threshold, % at 10 µM; 1,200 tested, 28% active; AID 2283, 2010;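 active means fluorescence ratio rise of at least 3 SD of vehicle wells above their mean, in both replicate wells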
KCNQ2 pot confirm = rat KCNQ2 channel potentiators, confirmation, cell-based, CHO, FluxOR thallium flux, duplicate; shares compounds with KCNQ2 enhance; CHO-KCNQ2 cells, FluxOR thallium flux fluorescence; potentiation, less the hit threshold, % at 10 µM; 1,200 tested, 68% active; AID 2287, 2010;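 active means fluorescence ratio rising 3 SD or more over the vehicle control mean in both replicates, plus primary screen hit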;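 further: peak minus minimum thallium fluorescence divided by baseline after K/Tl stimulus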
Kir21 spec = mouse Kir2.1 channel activation off-target, confirmation, selectivity assay for KCNQ2 potentiator project, cell-based, HEK293, FluxOR thallium flux; shares compounds with KCNQ2 enhance; HEK293 Kir2.1, FluxOR thallium flux fluorescence; activity over 3SD threshold, % at 10 µM; 1,200 tested, 2% active;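 active means fluorescence ratio rise of at least 3 SD above the vehicle-control mean, seen in both replicates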
KCNQ2 W236L MoA = potentiators of retigabine-insensitive KCNQ2 W236L, mechanism study for KCNQ2 potentiator project, cell-based, rat KCNQ2 W236L, CHO, automated patch clamp. shares compounds with KCNQ2 enhance. automated patch clamp current. current increase over 3SD of negative controls (%), active compounds read high, % at 25 µM. 940 tested, 10% active;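 active means current increase at least 3 SD of the untreated controls above them in both duplicate recordings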
Of the large screens only hits and unclear results are named; the others gave an inactive call (follow-up assays come after a bar, where shown).

CCOC(=O)c1nnsc1N	none
COc1ncnc2c1sc1nc(-c3ccccc3)c3c(c12)CCCC3	none
Cc1cc(C)c2nc(NNC(=O)c3ccc(S(=O)(=O)N4CC(C)CC(C)C4)cc3)sc2c1 (stereo not drawn)	KCNQ2 enhance 5.83 | Kir21 conf inh inactive | HEK293 Tl flux inactive | CHO-K1 ctr 60.6 | KCNQ1 sel pot inactive | KCNQ2 pot confirm inactive | Kir21 spec inactive
O=C(CN1C(=O)c2cccc3cccc1c23)NC1CCCC1	none
CSCCC(NC(=O)c1ccc(Cl)cc1Cl)C(=O)NCc1ccccn1 (stereo not drawn)	none (no result: KCNQ2 enhance)
O=c1[nH]nnc2c1sc1nc(N3CCOCC3)c3c(c12)CCCC3	none
COc1ccc(-c2cc(-c3ccccc3)nc(Cl)n2)cc1OC	none (no result: KCNQ2 enhance)
COc1ccc(C2C(C#N)=C(N)Oc3cc(O)ccc32)cc1Cl (stereo not drawn)	none (no result: KCNQ2 enhance)
Cc1ccccc1-n1c(SCC(=O)N2CCOCC2)nc(O)c(Cc2ccccc2)c1=O	none (no result: KCNQ2 enhance)
CCc1ccc(NC(=O)c2ccccc2SC)cc1	none (no result: KCNQ2 enhance)
CC(C)c1ccc(C(C)NC(=S)NC2CCCCC2)cc1 (stereo not drawn)	KCNQ2 enhance 16 | Kir21 conf inh inactive | HEK293 Tl flux inactive | CHO-K1 ctr inactive | KCNQ1 sel pot inactive | KCNQ2 pot confirm 39 | Kir21 spec inactive | KCNQ2 W236L MoA inactive
CCCCN(C)C(=O)Cn1ncc2c3ccccc3n(CCC)c2c1=O	KCNQ2 enhance 6 | Kir21 conf inh inactive | HEK293 Tl flux inactive | CHO-K1 ctr 113 | KCNQ1 sel pot inactive | KCNQ2 pot confirm inactive | Kir21 spec inactive | KCNQ2 W236L MoA inactive
O=C(NC(=S)Nc1ccccc1Cl)c1ccco1	KCNQ2 enhance 11 | Kir21 conf inh inactive | HEK293 Tl flux 154% | CHO-K1 ctr inactive | KCNQ1 sel pot inactive | KCNQ2 pot confirm 4.7 | Kir21 spec inactive | KCNQ2 W236L MoA inactive
Cc1ccc(C(=O)NCC(c2ccco2)N2CCOCC2)cc1 (stereo not drawn)	none
Oc1oc(-c2ccccc2)nc1/C=N/c1nccs1	none
O=C(COC(=O)C1CCN(c2ccc(C(F)(F)F)cn2)CC1)Nc1ccc(Cl)cc1	none
CC1CN(c2ccc(NC(=O)c3ccco3)cc2C(=O)O)CC(C)O1 (stereo not drawn)	none
CC(=O)N1CCCc2ccc(NS(=O)(=O)c3ccccc3)cc21	none (no result: KCNQ2 enhance)
COC(=O)c1c(-c2ccc(F)cc2)csc1NC(=O)C1CCCO1 (stereo not drawn)	none
COc1ccc(Cl)cc1NC(=O)NCC1CCN(Cc2cc(C)ccc2C)CC1	none (no result: KCNQ2 enhance)
CC(=O)N[C@@H](C)C(=O)N1CCN(S(=O)(=O)c2ccc(Cl)cc2)CC1	none
OC(CNCCc1ccccc1)c1ccccc1 (stereo not drawn)	none | Kir21 conf inh 44% | HEK293 Tl flux inactive
O=C(c1ccc(Cl)cc1)N1CCc2c([nH]c3ccccc23)C1C(F)(F)F (stereo not drawn)	KCNQ2 enhance 8 | Kir21 conf inh inactive | HEK293 Tl flux inactive | CHO-K1 ctr 16 | KCNQ1 sel pot inactive | KCNQ2 pot confirm 2.7 | Kir21 spec inactive | KCNQ2 W236L MoA inactive
O=C(Cc1cccc(C(F)(F)F)c1)Nc1ccccc1N1CCCC1	KCNQ2 enhance 11 | Kir21 conf inh inactive | HEK293 Tl flux inactive | CHO-K1 ctr inactive | KCNQ1 sel pot inactive | KCNQ2 pot confirm 60 | Kir21 spec inactive | KCNQ2 W236L MoA inactive
O=C(Cc1ccc(Br)cc1)Nc1ccccc1N1CCCC1	KCNQ2 enhance 18 | Kir21 conf inh inactive | HEK293 Tl flux inactive | CHO-K1 ctr inactive | KCNQ1 sel pot inactive | KCNQ2 pot confirm 52 | Kir21 spec inactive | KCNQ2 W236L MoA inactive
CCCCN(CCCC)CCNC(=O)c1cn(C)c2ccc(S(=O)(=O)N3CCCC3)cc2c1=O	none (no result: KCNQ2 enhance)
COc1cc2nc(NC(=O)c3ccc(F)cc3Cl)sc(=O)c2cc1OC	none
COc1ccccc1NC(=O)COC(=O)/C=C/c1ccccc1[N+](=O)[O-]	none
Cc1cc(SCC(=O)OCC(=O)N2CCCC2=O)c(C)cc1Br	none | Kir21 conf inh inactive | HEK293 Tl flux inactive
CCn1c(COc2ccc(C)cc2)nnc1SCc1ccc(C#N)cc1	none (no result: KCNQ2 enhance) | Kir21 conf inh 68% | HEK293 Tl flux inactive
O=c1[nH]cnc2scc(-c3ccc(-c4ccccc4)cc3)c12	none (no result: KCNQ2 enhance)
N#Cc1nc(COc2cccc(Cl)c2)oc1N1CCCC1	none (no result: KCNQ2 enhance)
Cc1ccc(C)c(-c2cc(C(=O)NCc3cccs3)c3ccccc3n2)c1	KCNQ2 enhance 15.8 | Kir21 conf inh inactive | HEK293 Tl flux 72.5% | CHO-K1 ctr 8.2 | KCNQ1 sel pot inactive | KCNQ2 pot confirm 31.7 | Kir21 spec inactive | KCNQ2 W236L MoA inactive
CCC(C)n1c(NC(=O)c2ccccc2)c(C#N)c2nc3ccccc3nc21 (stereo not drawn)	none (no result: KCNQ2 enhance)
COc1ccc(C2=NOC(Cn3c(Cc4ccc(Cl)cc4)nc4c3c(=O)n(C)c(=O)n4C)C2)cc1 (stereo not drawn)	KCNQ2 enhance 5.4 | Kir21 conf inh inactive | HEK293 Tl flux inactive | CHO-K1 ctr 6.7 | KCNQ1 sel pot inactive | KCNQ2 pot confirm inactive | Kir21 spec inactive
O=C1NC(=S)S/C1=C\c1ccc2ccccc2c1	KCNQ2 enhance 11 | Kir21 conf inh inactive | HEK293 Tl flux inactive | CHO-K1 ctr 54.7 | KCNQ1 sel pot inactive | KCNQ2 pot confirm 41.8 | Kir21 spec inactive | KCNQ2 W236L MoA inactive
N#C/C(=C\c1coc2ccc(O)cc2c1=O)C(=O)Nc1nc2ccccc2s1	none (no result: KCNQ2 enhance)
COc1ccc(CCC(C)NCCc2ccc(Cl)cc2Cl)cc1 (stereo not drawn)	none (no result: KCNQ2 enhance) | Kir21 conf inh 16.0% | HEK293 Tl flux inactive
CCCc1nc2oc3c(NCCN(C)C)ncnc3c2c2c1CCCC2	KCNQ2 enhance 5.4 | Kir21 conf inh inactive | HEK293 Tl flux inactive | CHO-K1 ctr inactive | KCNQ1 sel pot inactive | KCNQ2 pot confirm 51 | Kir21 spec inactive | KCNQ2 W236L MoA inactive
O=C1/C(=C\c2ccncc2)CCc2ccccc21	none (no result: KCNQ2 enhance)
CC(C)c1nc(CNC(=O)CCc2nnc(-c3ccsc3)o2)cs1	none
O=C(COc1ccc(Cl)cc1)NCc1ccc(F)cc1	none (no result: KCNQ2 enhance)
Cc1ccc(C(=O)N2CCN(CCNC(=O)C(=O)NCc3ccc(Cl)cc3)CC2)cc1	none (no result: KCNQ2 enhance)

Screens from PubChem BioAssay.
